Test results published in PubChem BioAssay AID492998 (Southern Research Specialized Biocontainment Screening …, 2010).
The whole screen tested about 2,300 compounds, of which about 550 (24%) were called active. The rule behind the calls is not given here. These entries were drawn from the full list. Measured potencies and affinities stand elsewhere.

test: Vero E6 cell cytotoxicity, dose response, cytotoxicity control for non-replicating M. tuberculosis project, secondary assay (AID 492998); details: series mostly up to 20 µM

SMILES	outcome
COc1cccc(OCC(=O)NNC(=O)C(=O)Nc2cccc(C)c2)c1	inactive
CC(C)=CCN1CCN(CCC2=C(C)CCCC2(C)C)CC1CCO (stereo not drawn)	inactive
CN1C(=O)CC(Sc2ccccc2C(=O)O)C1=O (stereo not drawn)	inactive
Cc1ccc(N/N=C2\CS(=O)(=O)N(C)c3ccsc32)cc1	inactive
CCCOc1ccc(-c2nc(C#N)c(NCCCn3ccnc3)o2)cc1	inactive
COc1ccc(C(=O)OCn2nnc3ccccc3c2=O)cc1[N+](=O)[O-]	inactive
CC(C)CN(Cc1c(O)ccc2ccccc12)CC(C)C	inactive
O=C(CNC(=O)c1ccco1)OCc1ccc(C(=O)Oc2ccccc2)cc1	inactive
Oc1ccc(Cl)cc1CNCc1ccc(F)cc1	inactive
O=[N+]([O-])c1ccc(CNc2cccc(Cl)c2)s1	inactive
CCC(C)[C@H]1CN=C(N)N1CCc1cccc2ccccc12 (stereo partly drawn)	inactive
COc1ccc(C(=O)OCn2nnc3ccccc3c2=O)cc1	inactive
CC(C)N=C1SC(CC(=O)Nc2ccccc2)C(=O)N1C(C)C (stereo not drawn)	inactive
Cc1cccc(CC(=O)NCC2CCCCC2)c1	inactive
CCCN1C(=O)SC(CC(=O)Nc2ccccc2)C1=O (stereo not drawn)	inactive
O=C(NCC1CCN(c2ccc(S(=O)(=O)N3CCOCC3)cc2)CC1)c1ccc(Cl)cc1	inactive
COC(=O)COc1ccc(S(=O)(=O)N2CCCCCC2)cc1	inactive
N#Cc1ccc(-c2ccc(OCC(=O)Nc3cccnc3)cc2)cc1	inactive
O=C(CN1CCN(c2ccccc2O)CC1)Nc1ccc2c(c1)CCC2	inactive
O=S(=O)(Nc1nccs1)c1ccc(NCc2cc(Br)cc(Br)c2O)cc1	inactive
COc1ccc(C2=NOC(COC(=O)c3ccc4ccccc4n3)C2)cc1 (stereo not drawn)	inactive
COc1ccc(C(=O)COC(=O)CCC(=O)c2cccs2)cc1	inactive
O=C(O)COc1ccc2occ(C(=O)c3ccccc3)c2c1	inactive
Cc1cc(C)c(OCC(=O)Nc2nnc(-c3ccco3)o2)c(C)c1	inactive
O=C(OCC#CCSc1nnc(-c2ccncc2)o1)c1cccs1	inactive

SMILES	outcome
O=C(Nc1nnc(-c2ccco2)o1)c1ccc(Cl)s1	inactive
CCOC(=O)c1c(C)[nH]c(C)c1C(=O)COC(=O)c1ccc([N+](=O)[O-])s1	inactive
O=C(c1ccc(Cl)cc1)c1nnc(-c2ccncc2)o1	inactive
O=C(COC(=O)c1ccc([N+](=O)[O-])s1)Nc1ccc(Cl)cn1	inactive
CCN1CCN(C(=O)CN(Cc2ccccc2)S(C)(=O)=O)CC1	inactive
Clc1ccc(SCCOCCN2CCc3ccccc3C2)cc1	inactive
O=c1oc2ccccc2c2c1nnn2CCO	inactive
CCC(C)c1ccc(O)c(/C=N/O)c1 (stereo not drawn)	inactive
COc1ccc2c3c(cccc13)OCC2=O	inactive
COc1ccc(NC(=O)c2ccc(COCC(F)(F)C(F)F)cc2)cc1	inactive
O=C(NCCC1CCCC1)c1cccs1	inactive
O=C1CC(N2CCN(Cc3ccccc3)CC2)C(=O)N1CCc1ccccc1 (stereo not drawn)	inactive
O=C(N/N=C/c1cccc2cccnc12)c1ccccc1O	inactive
CCCOc1ccc(CCC(=O)N/N=C/c2ccc([N+](=O)[O-])o2)cc1	inactive
COCCNC(=O)CC(=O)N/N=C/c1cccc(C(=O)OC)c1	inactive
NC(=O)N/N=C\c1cc(Br)ccc1O	inactive
COC(=O)COc1ccc2c(-c3ccc(OC)cc3)cc(=O)oc2c1	inactive
Cc1cccc(C)c1N1C(=O)CC(N2CCSCC2)C1=O (stereo not drawn)	inactive
Cc1ccc(C(=O)OCC(=O)N2CCCCCC2)c(O)c1	inactive
Cc1ccc(CCC(=O)Nc2ccc([N+](=O)[O-])cc2)o1	inactive
CN(C)c1ccc(NC(=O)COC(=O)c2cc(Cl)ccc2[N+](=O)[O-])cc1	inactive
CC[n+]1c(/C=C(\C)Nc2ccccc2)sc2ccccc21	inactive
CC(C)(C)c1cc(CN2CCN(CCO)CC2)cc(C(C)(C)C)c1O	inactive
COc1ccc(-c2noc(CCC(=O)Nc3cccc(C)c3)n2)cc1	inactive
Cc1ccc2c(CC(=O)OCC(=O)Nc3ccc(Cl)cn3)coc2c1	inactive

SMILES	outcome
CC(C)OC(=O)COc1ccc(-c2ccccc2)cc1	inactive
OC(CNCCc1ccc(C(F)(F)F)cc1)COc1ccc2ccccc2c1 (stereo not drawn)	inactive
Cc1noc(C)c1COc1ccc(C(=O)Nc2ccccn2)cc1	inactive
N#Cc1nc(-c2ccc(OCc3ccccc3)cc2)oc1NCCCn1ccnc1	inactive
CC1=NN(C(=O)c2csc(C(C)C)c2)C(O)(C(F)(F)F)C1 (stereo not drawn)	inactive
O=C(c1ccccc1[N+](=O)[O-])N1N=C(c2ccccc2)CC1(O)C(F)(F)F (stereo not drawn)	inactive
CC1=NN(C(=O)c2ccc(Cn3nc(C)c(Br)c3C)cc2)C(O)(C(F)(F)F)C1 (stereo not drawn)	inactive
CC1=NN(C(=O)c2csc(C)c2)C(O)(C(F)(F)F)C1 (stereo not drawn)	inactive
CC(=O)N(c1nnc(-c2ccc(C)cc2)s1)C1CCCC1	inactive
COc1ccc(-c2nnn(Cc3ccccc3)n2)cc1	inactive
Cc1nnc(N/N=C/c2ccc(-c3ccc(Br)cc3)o2)n1N	inactive
O=C(OCC(=O)N1CCC(c2ccccc2)=N1)c1ccc([N+](=O)[O-])s1	inactive
O=C(NCCCN1CCOCC1)c1ccc(CSc2ccc(Cl)cc2)cc1	inactive
O=C(OCn1nnc2ccccc2c1=O)c1ccc(Br)o1	inactive
COc1cccc(C(=O)OCn2nnc3ccccc3c2=O)c1OC	inactive
CCc1cc(OCCCCNCc2ccccc2)ccc1Cl	inactive
C=CCOc1ccc(CNCCO)cc1OCC	inactive
CCCn1nnnc1NCc1ccc(CC)cc1	inactive
O=C(CCCSc1nc2ccccc2s1)NCc1ccco1	inactive
CC(C)CCC1=NN(C(=O)c2ccco2)C(O)(C(F)(F)F)C1 (stereo not drawn)	inactive
O=C1CC(=O)CC(c2ccccc2)C1	inactive
Cc1cccc(N2CCN(Cc3ccc([N+](=O)[O-])o3)CC2)c1C	inactive
NC1=NC[C@H](Cc2ccccc2)N1CCCCC1CCCCC1	inactive
CCCC(=O)N1CCC(Cc2ccccc2)CC1	inactive
CCc1ccc(N2CCN(CCNC(=O)Nc3ccc(OC)cc3)CC2)cc1	inactive

SMILES	outcome
COc1ccc(-c2cc(C(F)(F)F)nc(S(C)(=O)=O)n2)cc1	inactive
O=C(Oc1c(-c2ccco2)oc2ccccc2c1=O)c1cccnc1	inactive
CC(=O)Oc1c(-c2ccco2)oc2ccccc2c1=O	inactive
Cc1ccc2c(C)ccc(O)c2n1	inactive
Cc1cccc(NCc2nnc(-c3ccccc3)o2)c1C	inactive
CC(C)(C)C(=O)COc1ccccc1[N+](=O)[O-]	inactive
CCOc1ccccc1C(=O)OCC(=O)Nc1nnc(-c2ccccc2)o1	inactive
CCS(=O)(=O)c1ncc(Cl)c(C(=O)Nc2ccc(S(=O)(=O)N(C)c3ccccc3)cc2)n1	inactive
Cc1cccc(C(=O)Nc2nnc(-c3cccnc3)o2)c1	inactive
COc1cccc(C(=O)OCC(=O)Nc2nnc(-c3ccccc3)o2)c1	inactive
O=C(Nc1nnc(-c2ccc3c(c2)CCCC3)o1)c1c(F)cccc1F	inactive
CCOc1ccc(C(=O)Nc2nnc(C3=COCCO3)o2)cc1	inactive
CCCCNC(=O)Nc1nnc(-c2ccc(OCC)cc2)o1	inactive
c1ccc(-c2nnc(SCc3cn4ccsc4n3)o2)cc1	inactive
CCS(=O)(=O)c1ncc(Cl)c(C(=O)Nc2ccc(C)cc2)n1	inactive
CCCCn1c(N)c(-c2nc3ccccc3o2)c2c([N+](=O)[O-])nn(CC)c(=O)c21	inactive
CCOC(=O)c1sc(NC(=O)CCN2CC(C)OC(C)C2)c(C(=O)OCC)c1C (stereo not drawn)	inactive
CCCNC(=O)NC(=O)COc1ccc(-c2ccc(C#N)cc2)cc1	inactive
Cc1ccc(NCCC(=O)c2cccs2)cc1Cl	inactive
Cc1ccc(Sc2ncccc2N)cc1	inactive
Oc1ccccc1CN1CCCC(N2CCN(c3cccc(C(F)(F)F)c3)CC2)C1 (stereo not drawn)	inactive
O=C(CCc1c[nH]c2ccccc12)Nc1ncccc1O	inactive
COc1cc(/C=N/NC(=O)c2ccccn2)ccc1OC(=O)c1cccs1	inactive
C/C(=N\Nc1ccc(Cl)cc1)c1ccccn1	inactive
CC(C)c1ccc(/C=N/NC(=O)c2ccccn2)cc1	inactive

SMILES	outcome
COc1ccc2oc(=O)c(/C(C)=N/NC(=O)c3ccncc3)cc2c1	inactive
C/C(=N\Nc1cccc2cccnc12)c1ccccn1	inactive
CC(/C=C\C=C\c1ccccc1)=N\NC(=O)c1cncc(Br)c1	inactive
Cc1ccnc(NC(=O)CCc2c[nH]c3ccccc23)c1	inactive
CCCn1nnnc1NC(=O)COc1ccc(Br)cc1	inactive
Cc1ccccc1-n1c(C)cc(/C=N/NC(=O)c2ccncc2)c1C	inactive
O=[N+]([O-])c1ncccc1Oc1nc(-c2cccnc2)nc2ccccc12	inactive
Clc1ccccc1OCc1nnc(-c2ccccc2)o1	inactive
CCOC(=O)/C=C1\Nc2ccccc2OC1=O	inactive
N=c1oc2ccccc2cc1C(=O)Nc1ccccc1	inactive
N#CC(C(=O)Nc1ccccc1)=C1Nc2ccccc2N1	inactive
Cc1ccc(OC(=O)c2ccc(Br)o2)cc1	inactive
CCC(=O)c1ccc(OCC(=O)OCC(=O)c2cc(C)n(C3CC3)c2C)cc1	inactive
CC(C)(C)NCc1cc(Br)ccc1OCc1cccs1	inactive
O=C(OCC(=O)N1CCN(c2ccccc2)CC1)c1cnc(Cl)c(Cl)c1	inactive
O=C(NCc1ccco1)c1nc2ccccc2s1	inactive
O=C1CC(N2CCN(c3ccccc3)CC2)C(=O)N1CCc1ccccc1 (stereo not drawn)	inactive
COC(=O)COc1ccc(-c2ccccc2)cc1C=O	inactive
CC(C)(O)C#Cc1ccc(C(=O)Nc2ccc3c(c2)OCO3)s1	inactive
O=[N+]([O-])c1ccc2nc(SCc3cn4ccccc4n3)[nH]c2c1	inactive
C#CCSc1nnc(-c2ccc([N+](=O)[O-])cc2)o1	inactive
N/N=C(/Cc1nc2ccccc2[nH]1)c1ccc([N+](=O)[O-])cc1	inactive
O=C(Nc1nc2ccccc2[nH]1)c1cccc([N+](=O)[O-])c1	inactive
